For the test, the system named is Plasmodium falciparum. The test is described as follows: GSK_TCMDC: Inhibition of Plasmodium falciparum Dd2 in whole red blood cells, using parasite LDH activity as an index of growth. Test compounds present at 2uM. It counts as functional.
In the case of `C(=Cc1nc2ccccc2s1)c1ccc2c(c1)OCCO2.Cl`, the Inhibition was determined as 96%.

Regarding `CN1CCN(C(C(=O)NCc2cc(Cl)cc(Cl)c2)c2ccc(Nc3cccc(C(F)(F)F)c3)cc2)CC1` (centres undefined), the Inhibition came out at 98%.

`O=C(O)C(F)(F)F.O=C1CCCN1CCCNCc1ccc(-c2ccc(-c3nc4cc(C(F)(F)F)ccc4[nH]3)cc2)cc1` displayed an Inhibition of 98%.

Turning to `COc1cc(-c2nnc(SCC(=O)Nc3cc(C)on3)n2C)cc(OC)c1O`, the Inhibition was 2%.

For the compound `O=C1C[C@@H]([S+]([O-])Cc2nccs2)N1CCOCCCCCCc1ccc(Cl)cc1` (some centres undefined), the Inhibition amounted to 0%.

For `CC(C)(C)c1nn(-c2ccccc2)c2[nH]c(=O)c(CNC3CCCC3)cc12`, the Inhibition was found to be 70%.

On to `O=C(Nc1ccc(Cn2ncc(N3CCCNCC3)c(Cl)c2=O)cc1)Nc1ccc(SC(F)(F)F)cc1.O=C(O)C(F)(F)F`, for which the Inhibition turned out to be 68%.

Turning to `FC(F)(F)c1ccc2[nH]c(-c3ccc(-c4cccc(CNCCc5cccnc5)c4)s3)nc2c1.O=C(O)C(F)(F)F`, the Inhibition turned out to be 98%.

Regarding `CCC[C@@H]([C@@H](CC1CCCCC1)C(=O)N[C@H](C(=O)Nc1nccs1)C(C)(C)SCCNC(=O)OCC)N(O)C=O`, the Inhibition was 98%.

In turn, `CN1CCN(c2ccnc3ccc(NC(=O)Nc4ccc(Br)cc4)cc23)CC1` gave an Inhibition of 99%.

Take `COc1cc2nc(N3CCC(CNC(=O)c4ccc(C(C)=O)cc4)CC3)nc(N)c2cc1OC.O=C(O)C(F)(F)F`: the Inhibition came out at 15%.

Compound `CC(C)NCc1cccc(-c2cccc(NC(=O)c3cccc(C#N)c3)c2)c1.O=C(O)C(F)(F)F` yielded an Inhibition of 22%.

With `O=C(Nc1cccc(CN2CCCN(Cc3ccc(F)cc3)CC2)c1)c1ccc(Cl)c(Cl)c1.O=C(O)C(F)(F)F`, the Inhibition turned out to be 17%.

Consider `COc1cc(Cn2ccc3c4c(N)nc(N)nc4ccc32)cc(OC)c1OC`, for which the Inhibition was 97%.

As usually defined, the Inhibition is the percentage by which the read-out fell short of the control. High values mean strong suppression, low ones little suppression.

(Values after ChEMBL document CHEMBL1157539, “Thousands of chemical starting points for antimalarial lead identification” (Nature, 2010).)
